# An excerpt weighted towards active compounds, which were near 2.7% of everything screened.
# FAS-TE inh – blocks the thioesterase domain of human fatty acid synthase; P49327; recombinant FAS-TE, OMFH fluorogenic substrate, fluorescence endpoint; inhibition, % at 15 µM; hit rate 0.67% among 360,000; AID 602261;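 active means compounds whose normalised, plate-corrected inhibition of enzyme fluorescence in the single-dose primary screen is 50% or more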;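 further: 0% = DMSO with enzyme and 100% = substrate without enzyme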
# KLK7 zymogen act – activators of human kallikrein-7 zymogen. P49862. purified proKLK7, EDANS-DABCYL substrate fluorescence; 100% is mature enzyme control, 0% vehicle. hit rate 0.9% among 370,000. AID 652039. activation, % at 7 µM;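 active means activation above the mean of all tested compounds plus 3 SD, computed per campaign excluding outliers beyond control limits, cut at about 13% in these data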
# Neddyl block – inhibitors of human cullin neddylation. P61081+Q13564. TR-FRET cullin neddylation, biochemical. calls only at 25 µM. hit rate 0.58% among 360,000; in the data active means inhibition above about 36%
# PfG6PD inh – PfG6PD (Plasmodium falciparum) enzyme inhibition. PfGluPho enzyme, NADPH resazurin-diaphorase fluorescence. inhibition, % at 20 µM. hit rate 0.78% among 350,000;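 active means inhibition reaching at least a set limit at 20 µM in the primary screen, cut at about 59% in these data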;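 further: 0% = DMSO wells with substrate and 100% = DMSO wells lacking glucose-6-phosphate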
# PfGluPho conf – PfG6PD inhibition, single-dose confirmed | hit rate 34% among 2,400 | AID 504753 | inhibition, % at 20 µM | recombinant PfGluPho, NADPH-diaphorase-resazurin fluorescence | shares compounds with PfG6PD inh;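 active means inhibition of at least 50% at 20 µM in any single replicate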;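 further: 0% = DMSO with substrate and 100% = DMSO lacking glucose-6-phosphate substrate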
# Diaphorase 10uM – inhibits diaphorase or oxidizes, flagging false PfG6PD hits; inhibition, % at 20 µM; shares compounds with PfG6PD inh; diaphorase-coupled resazurin reduction, fluorescence, NADPH 10 uM; hit rate 39% among 820; AID 504862;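 active means average inhibition reaching 50% or more with the compound at 20 µM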;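 further: resorufin red fluorescence formed as diaphorase reduces resazurin using NADPH; 0% = DMSO with enzyme and 100% = DMSO without enzyme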
# Diaph ctr 30uM – counter-screen for P. falciparum G6PD inhibitors: diaphorase inhibitors, oxidizers | shares compounds with PfG6PD inh | Diaphorase/resazurin coupled assay, resorufin fluorescence, 30 uM NADPH | inhibition, % at 20 µM | hit rate 29% among 820 | AID 504863;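 active means inhibition averaging 50% or more, tested at 20 µM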;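 further: 0% = DMSO with enzyme and 100% = DMSO wells lacking diaphorase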
# An asterisk follows results filed as active; i = inactive; x = no result shown; + = active, no number.
SMILES,FAS-TE inh,KLK7 zymogen act,Neddyl block,PfG6PD inh,PfGluPho conf,others
COc1cccc(-c2c(-c3ccccc3OC)ncn2Cc2cccc(-c3ccccc3)c2)c1,x,0,i,x,x,
O=C(Nc1ccc(N2CCCC2)c(Cl)c1)c1ccc2c(c1)OCCO2,14,-1,i,67*,9,
COc1ccc(OC)c(/C=C/C(=O)OCC(=O)Nc2cccc(C(C)=O)c2)c1,-1,7,x,-8,x,
Cc1ccc(NC(=O)CCCn2nc(C)c3c(C)n(-c4ccccc4)nc3c2=O)cc1C,-2,1,i,64*,27,
Cc1ccc(CNC(=O)OC(C)(C)C)c(/C=C/S(=O)(=O)NC2CCCC2)c1,x,0,x,x,x,
O=C(Nc1ccc(N2CCOCC2)c(Cl)c1)c1ccc2c(c1)OCCO2,4,0,i,83*,44,
Cc1ccc(Nc2n[nH]c(=S)s2)c(C)c1,-4,0,i,71*,14,
COc1ccc2c3c(ccc2c1)C(=O)/C(=C/O)CC3,-9,-16,x,69*,45,
C=CCOc1c(Cl)cc(CNc2ccc3[nH]c(=O)[nH]c3c2)cc1OC,-9,0,i,64*,58*,Diaphorase 10uM=21;Diaph ctr 30uM=18
Cn1cc(-c2cccc(C(F)(F)F)c2)cc(C#N)c1=O,0,0,i,0,x,
Cc1[nH]c2ccccc2c1C1=CC(=O)C=CC1=O,0,1,i,129*,114*,Diaphorase 10uM=93*;Diaph ctr 30uM=53*
Cc1nnc(N/N=C/c2ccc(-c3ccccc3F)o2)n1N,-5,0,i,67*,56*,Diaphorase 10uM=22;Diaph ctr 30uM=20
Cc1cc(NCCCCCCCNc2cc(C)nc3cc([N+](=O)[O-])ccc23)c2ccc([N+](=O)[O-])cc2n1,-18,2,+,78*,12,
CO/N=C/c1ccc(Oc2ccc([N+](=O)[O-])cc2[N+](=O)[O-])c(OC)c1,28,0,i,94*,44,
CC1(OC(=O)CCc2ccccc2)C(=O)C=C2C=C(c3ccc(C#N)cc3)N(C3CC3)C=C2C1=O (stereo not given),-2,2,i,83*,49,
O=C(CC(=O)N/N=C/c1ccccc1)NCc1ccccc1,-1,0,i,107*,72*,Diaphorase 10uM=67*;Diaph ctr 30uM=67*
CC(=O)Nc1ccc(C=NNC(=O)c2ccc(NS(=O)(=O)c3cccs3)cc2)cc1,-3,1,i,-6,x,
CC(C)Nc1ccc(Nc2ccnc3cc4ccccc4cc23)cc1,-3,2,i,65*,19,
COc1ccccc1N1C(=O)C=C(Sc2nc(C)cc(C)n2)C1=O,0,0,i,79*,87*,Diaphorase 10uM=-4;Diaph ctr 30uM=-15
C(=N\NC1=Nc2cccc3cccc1c23)/c1cccnc1,-4,1,i,82*,36,
CCCCCCn1c(=O)n2n(c1=O)[C@@H]1CN(S(=O)(=O)c3ccc(C)cc3)C[C@]1(O)[C@@H](OC(=O)NCC1CCCCC1)C2,16,0,i,65*,-26,
O=c1c2ccccc2sn1-c1ccc(S(=O)(=O)N2CCCCC2)cc1,-13,-1,i,111*,83*,Diaphorase 10uM=5;Diaph ctr 30uM=-13
NC(=O)COC(=O)c1cc([N+](=O)[O-])ccc1NCCO,3,0,i,0,x,
Cc1ccc(-c2cc(-c3ccc(C)o3)nc(N)c2C#N)cc1,1,-8,i,60*,-19,
O=S(=O)(Nc1ccccc1F)c1cccc(NC(=S)NCCN2CCOCC2)c1,-6,1,i,96*,77*,Diaphorase 10uM=-1;Diaph ctr 30uM=-10
SMILES,FAS-TE inh,KLK7 zymogen act,Neddyl block,PfG6PD inh,PfGluPho conf,others
Nc1[nH]n(-c2ccccc2)c(=O)c1N=Nc1ccc2ncsc2c1,17,1,i,67*,19,
CCOC(=O)[C@]12CCCC3=C1N(CCC3)C(=O)[C@@H](CC(=O)N1CCCC1)C2,x,1,x,x,x,
COc1ccc(CNC(=O)Cc2cn(C)c3ccccc23)c(OC)c1,-8,0,i,79*,55*,Diaphorase 10uM=49;Diaph ctr 30uM=52*
CCOC(=O)[C@]12CCCCC/C=C\1N(Cc1ccc(OC)cc1)C(=O)[C@H]2CC(=O)N1CCSCC1,x,0,x,x,x,
COc1cc2cc(Oc3ccc4ccc(=O)oc4c3)c(=O)oc2cc1OC(C)=O,-6,9,i,-2,x,
COc1ccc(-c2nn3c(COc4ccccc4)nnc3s2)cc1OC,6,0,i,-5,x,
CC(=O)c1sc2nsc(SCCN3CCOCC3)c2c1N,-2,0,i,78*,-17,
CSc1ccc(SC2CN(Cc3ccc(C)cc3)S(=O)(=O)C2)cc1 (stereo not given),x,0,x,x,x,
O=C(Nc1ccc(F)cc1F)C1CCN(c2ncccn2)CC1,x,1,x,x,x,
Fc1ccc(-c2nc3ccc(Br)cn3c2Cc2ccccc2)cc1,19,-1,i,67*,-12,
Cc1ccccc1N/C(SCc1cccc(Br)c1)=C(/C#N)C(N)=O,21,0,i,97*,67*,Diaphorase 10uM=61*;Diaph ctr 30uM=33
Cc1cc(C)nc(Sc2ccc(C=O)cc2[N+](=O)[O-])n1,-5,0,i,1,x,
Cc1ccc(NC(=O)NNC(=O)CCn2nc(C)c([N+](=O)[O-])c2C)cc1C,x,0,x,x,x,
O=c1oc2ccccc2c(NC2CCCCC2)c1NS(=O)(=O)c1ccc(F)cc1,10,-1,i,8,x,
Cc1cc(C)cc([C@H]2C[C@]34CN(C(=O)OC(C)(C)C)S(=O)(=O)[C@H]3C[C@H]2O4)c1,x,0,x,x,x,
CCOC(=O)c1cnc2ccc(C)cc2c1NCCO,-6,1,i,32,x,
COc1ccc2nc(C)cc(C(=O)O)c2c1,-10,5,x,13,x,
COc1ccc(S[C@]2(C(=O)N3CCOCC3)CC(=O)N(c3ccc(OC)cc3)[C@@H]2c2ccc(OC)cc2)cc1,x,0,x,x,x,
O=C(CNC(=O)c1ccc([N+](=O)[O-])cc1)c1ccccc1,5,x,i,9,x,
Cc1cccc(NC(=O)CSc2nnc(-c3ccco3)c(-c3ccco3)n2)c1,0,-1,i,27,x,
Cc1cc(Cl)ccc1OCCCC(=O)N/N=C/c1cccc([N+](=O)[O-])c1,5,0,i,112*,94*,Diaphorase 10uM=81*;Diaph ctr 30uM=57*
COC(=O)C1=C(C)NC(C)=C(C(=O)OCC(C)C)C1c1ccccc1[N+](=O)[O-] (stereo not given),12,1,i,62*,2,
O=C1/C(=C\c2ccc([N+](=O)[O-])cc2)CCc2ccccc21,14,0,i,14,x,
CCOc1ccc(-n2c(COc3ccccc3)nnc2SCC(=O)Nc2ccc(OCc3ccccc3)cc2)cc1,x,0,x,x,x,
CSc1cnc2c(N)nc(N(C)C)nc2n1,-9,2,i,2,x,
COc1ccc(-c2cc(C(=O)NCC3CCCO3)c3ccccc3n2)cc1 (stereo not given),-4,10,x,15,x,

# Screening results deposited in PubChem BioAssay by several laboratories.
